Reference: PubChem BioAssay (NCATS)
Active and inactive are the calls of the source. Calls follow the shape of the dose curve; as a rule, active = well fitted curve in the direction sought with a large enough effect; inconclusive = small, poorly fitted or top-dose-only effect, or another doubt; inactive = no such curve, though single readings can be large or run the other way.

What follows are molecules tested against Hexokinase-4 (Homo sapiens) + Glucokinase regulatory protein (Homo sapiens) (UniProt P35557+Q14397) (assay: qHTS assay for inhibitors of recombinant human GCK-GKRP interaction: Diaphorase-coupled assay (AID 743205)). Conditions: G6PDH/diaphorase resorufin fluorescence; series mostly up to 57.5 µM; activity change, positive = activation: at the top concentration.
Hexokinase-4 (Homo sapiens) + Glucokinase regulatory protein (Homo sapiens), sequence (P35557 whole entry, looked up): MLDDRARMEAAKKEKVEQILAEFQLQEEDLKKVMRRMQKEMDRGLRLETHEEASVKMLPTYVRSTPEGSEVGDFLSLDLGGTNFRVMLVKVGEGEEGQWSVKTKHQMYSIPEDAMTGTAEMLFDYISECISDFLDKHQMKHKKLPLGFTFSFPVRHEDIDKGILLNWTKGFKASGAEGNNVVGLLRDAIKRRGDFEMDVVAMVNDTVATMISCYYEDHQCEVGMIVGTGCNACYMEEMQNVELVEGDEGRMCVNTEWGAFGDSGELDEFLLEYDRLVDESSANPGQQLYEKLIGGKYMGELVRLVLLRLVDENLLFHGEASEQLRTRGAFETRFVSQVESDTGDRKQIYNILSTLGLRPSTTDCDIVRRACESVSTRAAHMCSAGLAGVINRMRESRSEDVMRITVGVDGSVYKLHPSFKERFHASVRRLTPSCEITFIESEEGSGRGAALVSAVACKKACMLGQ
Hexokinase-4 (Homo sapiens) + Glucokinase regulatory protein (Homo sapiens), sequence (Q14397 whole entry, looked up): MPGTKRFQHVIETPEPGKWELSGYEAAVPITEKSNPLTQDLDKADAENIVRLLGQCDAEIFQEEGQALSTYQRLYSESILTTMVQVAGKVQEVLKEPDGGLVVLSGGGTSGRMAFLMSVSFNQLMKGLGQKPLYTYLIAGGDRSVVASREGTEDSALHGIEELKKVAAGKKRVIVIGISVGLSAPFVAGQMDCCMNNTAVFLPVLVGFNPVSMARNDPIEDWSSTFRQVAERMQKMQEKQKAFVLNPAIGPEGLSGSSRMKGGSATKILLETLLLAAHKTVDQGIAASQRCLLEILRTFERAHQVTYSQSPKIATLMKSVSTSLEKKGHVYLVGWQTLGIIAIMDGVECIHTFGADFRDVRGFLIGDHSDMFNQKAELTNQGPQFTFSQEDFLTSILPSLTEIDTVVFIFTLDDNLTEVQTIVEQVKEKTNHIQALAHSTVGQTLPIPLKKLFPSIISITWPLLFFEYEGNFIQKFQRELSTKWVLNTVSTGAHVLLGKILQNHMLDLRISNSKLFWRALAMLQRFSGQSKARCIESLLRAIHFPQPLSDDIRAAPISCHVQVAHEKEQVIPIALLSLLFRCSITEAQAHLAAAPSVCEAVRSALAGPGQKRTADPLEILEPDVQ
Procedure, shortened: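 A kinetic fluorescence read (Ex 525/Em 590 nm, every minute for 30 minutes) tracked resorufin from a G6PDH-diaphorase coupled GCK reaction. It contained 10 nM GST-GCK, 10 nM FLAG-GKRP, 5 mM glucose, 0.4 mM ATP in Hepes pH 7.6. Normalized to with/without-enzyme DMSO controls.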

| SMILES | activity change, positive = activation |
| --- | --- |
| Cn1cc(C(=O)OCC2CCN(CCNS(C)(=O)=O)CC2)c2ccccc21 | -6.41% (inactive) |
| Cc1ccc2c(c1)C(N1CCN(C)CC1)=Nc1cccnc1N2 | -5.51% (inactive) |
| CNCCc1cnc(CCC(c2ccccc2)c2ccccc2)[nH]1 | -0.688% (inactive) |
| CCCCCCCCCC(=O)NC(CN1CCOCC1)[C@H](O)c1ccccc1 (some centres not stated) | 1.06% (inactive) |
| CC1=C(/C=C/C(C)=C/C=C/C(C)=C\C(=O)O)C(C)(C)CCC1 | -7.26% (inactive) |
| COC(=O)C(N)Cc1ccc(Cl)cc1 (configuration not stated) | 0.459% (inactive) |
| COc1ccccc1N1CCN(CCCCNC(=O)c2ccc3ccccc3c2)CC1 | -2.55% (inactive) |
| Cn1c(=O)c2c(nc(/C=C/c3cccc(Cl)c3)n2C)n(C)c1=O | -4.45% (inactive) |
| O=c1cc(-c2ccccc2)[nH]c2nc(Cl)ccc12 | -3.09% (inactive) |
| COc1cccc(OC)c1OCCNCC1CSc2ccccc2O1 (configuration not stated) | -2.5% (inactive) |
| S=C(S)N1CCCC1 | 0.0032% (inactive) |
| CC1CNCCN1S(=O)(=O)c1cccc2cnccc12 (configuration not stated) | -5% (inactive) |
| CN1C2CCC1CC(OC(c1ccccc1)c1ccccc1)C2 (configuration not stated) | -2.34% (inactive) |
| CC(C)(C)c1ccc(/C=C/C(=O)Nc2ccc3c(c2)OCCO3)cc1 | -15.9% (inactive) |
| OC[C@H]1O[C@@H](n2cnc3cncnc32)[C@H](O)[C@@H]1O | 0.888% (inactive) |
| Clc1nccc2c1ccc1ccccc12 | -7.14% (inactive) |
| O=c1ccn([C@@H]2O[C@H](COP(=O)(O)OP(=O)(O)O)[C@@H](O)[C@H]2O)c(=O)[nH]1 | -3.54% (inactive) |
